Reference: PubChem BioAssay
For part of these data: Entries with a potency or affinity are not part of this list. The source made the active and inactive calls. Unless noted, the rule behind the calls is not given here.

What was measured:
[1] = antimalarial activity against Dd2 strain (AID 2302;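 active = growth inhibition above 50% at the single 2 µM test dose, taken to imply half-maximal potency below 2 µM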;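 note: 0% = DMSO untreated growth and 100% = chloroquine plus artemisinin killed control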); conditions: P. falciparum Dd2 in RBCs, LDH growth readout, 72 h; at 2 µM; stronger effect = higher value
[2] = human hepatoma cell viability loss – ATP luminescence, cytotoxicity control for P. falciparum antimalarial project, primary screen (AID 2303;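 active = inhibition above 50%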;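 note: 0% = DMSO wells and 100% = digitonin-killed cells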); conditions: HepG2 viability, 24-48 h, at 10 µM, stronger effect = higher value
[3] = molecular target: L-lactate dehydrogenase (Plasmodium falciparum (isolate CDC / Honduras)) (UniProt Q27743); assay: PfLDH activity inhibition – cell lysate, 3D7 strain, counter-screen for P. falciparum growth inhibition project (AID 2304);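 note: 0% = vehicle and 100% = reference inhibitor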; conditions: P. falciparum 3D7 crude extract, LDH APAD/NBT absorbance; at 2 µM; stronger effect = higher value
[4] = inhibition of 3D7 malaria parasite growth – strain 3D7 (AID 2306);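 note: 0% = DMSO wells and 100% = chloroquine plus artemisinin control wells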; conditions: P. falciparum 3D7 erythrocytic growth, LDH absorbance, 72 h; at 2 µM; stronger effect = higher value
[5] = molecular target: Calcium-dependent protein kinase 1 (Plasmodium falciparum (isolate 3D7)) (UniProt P62344); assay: PfCDPK1 kinase inhibitors, biochemical, TCAMS library (AID 1159585; cut-off not given, nearly all actives have IC50 up to about 0.98 µM;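 note: inhibitors leave more ATP so luminescence rises with inhibition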); conditions: recombinant PfCDPK1, Kinase-Glo ATP depletion luminescence
[6] = molecular target: Plasmodium falciparum protein kinase 6 (PK6, PF3D7_1337100) (UniProt Q8IDW1); assay: PfPK6 kinase inhibitors, biochemical, TCAMS library (AID 1159586); conditions: recombinant PfPK6, Kinase-Glo ATP depletion luminescence
[7] = molecular target: Protein kinase 7 (PK7), Plasmodium falciparum 3D7 (PF3D7_0213400) (UniProt Q7YTF7); assay: inhibition of Plasmodium PK7 catalytic activity – biochemical, TCAMS antimalarial set, Kinase-Glo luminescence (AID 1159587); conditions: recombinant PfPK7, Kinase-Glo ATP depletion luminescence
[8] = molecular target: Calcium-dependent protein kinase 4 (Plasmodium falciparum (isolate 3D7)) (UniProt Q8IBS5); assay: PfCDPK4 kinase inhibitors, biochemical, TCAMS library (AID 1159588; cut-off not given, nearly all actives have IC50 up to about 0.91 µM); conditions: recombinant PfCDPK4, Kinase-Glo ATP depletion luminescence
Chain of Calcium-dependent protein kinase 4 (Plasmodium falciparum (isolate 3D7)) (Q8IBS5 whole entry, looked up): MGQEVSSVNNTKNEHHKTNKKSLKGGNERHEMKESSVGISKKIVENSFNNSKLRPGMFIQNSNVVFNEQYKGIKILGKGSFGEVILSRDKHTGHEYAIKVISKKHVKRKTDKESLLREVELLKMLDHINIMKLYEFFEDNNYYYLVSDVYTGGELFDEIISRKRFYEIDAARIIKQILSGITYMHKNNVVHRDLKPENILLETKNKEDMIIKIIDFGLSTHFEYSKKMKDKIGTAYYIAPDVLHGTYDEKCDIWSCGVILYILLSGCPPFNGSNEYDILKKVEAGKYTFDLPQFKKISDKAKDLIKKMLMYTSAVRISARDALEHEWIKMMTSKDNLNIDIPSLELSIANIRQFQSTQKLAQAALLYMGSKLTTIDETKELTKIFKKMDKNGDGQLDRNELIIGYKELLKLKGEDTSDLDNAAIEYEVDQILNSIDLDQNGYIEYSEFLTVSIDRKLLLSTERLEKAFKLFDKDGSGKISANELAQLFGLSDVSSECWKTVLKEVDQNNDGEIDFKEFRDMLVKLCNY

Chain of Plasmodium falciparum protein kinase 6 (PK6, PF3D7_1337100) (Q8IDW1 1-305): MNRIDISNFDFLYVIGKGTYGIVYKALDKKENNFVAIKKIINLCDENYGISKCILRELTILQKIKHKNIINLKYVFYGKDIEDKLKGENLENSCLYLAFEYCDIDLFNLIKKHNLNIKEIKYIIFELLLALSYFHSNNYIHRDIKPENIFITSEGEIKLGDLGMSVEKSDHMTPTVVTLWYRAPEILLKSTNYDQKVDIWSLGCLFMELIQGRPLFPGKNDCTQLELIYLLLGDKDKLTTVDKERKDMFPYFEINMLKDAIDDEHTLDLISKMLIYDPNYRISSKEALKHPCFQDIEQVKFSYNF
Chain of Calcium-dependent protein kinase 1 (Plasmodium falciparum (isolate 3D7)) (P62344 whole entry, looked up): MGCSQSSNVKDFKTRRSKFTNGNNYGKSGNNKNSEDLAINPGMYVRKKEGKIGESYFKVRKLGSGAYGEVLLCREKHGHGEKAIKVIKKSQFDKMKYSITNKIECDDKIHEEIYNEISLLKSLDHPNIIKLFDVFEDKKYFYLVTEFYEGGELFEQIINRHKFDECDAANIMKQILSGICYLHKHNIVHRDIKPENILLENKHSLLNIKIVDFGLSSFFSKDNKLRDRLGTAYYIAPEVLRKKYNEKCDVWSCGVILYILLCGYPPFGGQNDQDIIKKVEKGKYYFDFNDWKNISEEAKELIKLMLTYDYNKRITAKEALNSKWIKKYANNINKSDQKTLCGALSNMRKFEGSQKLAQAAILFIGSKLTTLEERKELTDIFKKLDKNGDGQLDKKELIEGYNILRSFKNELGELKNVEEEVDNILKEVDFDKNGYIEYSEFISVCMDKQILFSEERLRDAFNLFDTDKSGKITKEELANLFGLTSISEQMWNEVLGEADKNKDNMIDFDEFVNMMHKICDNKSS
Chain of L-lactate dehydrogenase (Plasmodium falciparum (isolate CDC / Honduras)) (Q27743 whole entry, looked up): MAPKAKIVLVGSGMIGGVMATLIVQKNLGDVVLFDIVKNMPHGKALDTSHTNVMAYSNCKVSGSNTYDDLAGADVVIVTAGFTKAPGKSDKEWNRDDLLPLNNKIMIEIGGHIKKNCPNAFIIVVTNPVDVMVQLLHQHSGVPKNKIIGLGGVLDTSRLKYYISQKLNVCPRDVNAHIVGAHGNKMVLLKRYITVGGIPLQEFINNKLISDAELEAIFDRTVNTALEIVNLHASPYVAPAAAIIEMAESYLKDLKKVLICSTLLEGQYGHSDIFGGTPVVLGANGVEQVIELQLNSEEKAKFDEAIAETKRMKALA
Chain of Protein kinase 7 (PK7), Plasmodium falciparum 3D7 (PF3D7_0213400) (Q7YTF7 1-343): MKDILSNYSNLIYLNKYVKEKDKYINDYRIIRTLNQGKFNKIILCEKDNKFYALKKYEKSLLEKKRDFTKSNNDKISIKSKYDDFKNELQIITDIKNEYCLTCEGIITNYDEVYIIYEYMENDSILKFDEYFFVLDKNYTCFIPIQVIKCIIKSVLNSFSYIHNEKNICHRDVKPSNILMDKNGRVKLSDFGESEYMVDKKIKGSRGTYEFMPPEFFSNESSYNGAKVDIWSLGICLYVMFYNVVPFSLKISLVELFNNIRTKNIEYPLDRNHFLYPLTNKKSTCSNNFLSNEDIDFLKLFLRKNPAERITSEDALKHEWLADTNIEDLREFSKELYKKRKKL

NC1=NC2(CCCCC2)N(OCCCOc2cc(Cl)c(Cl)cc2Cl)C(N)=N1
active: growth inhibition [1] 98% | inhibition [2] 62% | growth inhibition [4] 94%
inactive: inhibition [3] -11% | outcome [5] | outcome [6] | outcome [7] | outcome [8]

Cc1ccc(CNC(=O)[C@H](Cc2ccccc2)Nc2cc(C)nc(NCc3ccccc3C)n2)cc1
inactive: inhibition [2] 23% | inhibition [3] 0% | outcome [5] | outcome [6] | outcome [7] | outcome [8]
active: growth inhibition [1] 50% | growth inhibition [4] 97%

CC(C)C[C@H](NC(=O)c1cc2cc(OCCN3CCNCC3)ccc2o1)C(=O)NC1CC[C@@H](C)N(C(=O)Nc2ccc(Cl)cc2)CC1=O (stereo partly specified)
inactive: inhibition [2] -3% | inhibition [3] 6% | outcome [5] | outcome [6] | outcome [7] | outcome [8]
active: growth inhibition [1] 92% | growth inhibition [4] 90%

CCCCNc1cc(C)nc(NCc2ccccc2)n1
inactive: growth inhibition [1] 37% | inhibition [2] 23% | inhibition [3] 3% | outcome [5] | outcome [6] | outcome [7] | outcome [8]
active: growth inhibition [4] 97%

O=C(Nc1cccc(-c2cc(-c3c(Cl)cccc3Cl)no2)c1)c1cnc2ccccc2c1
active: growth inhibition [4] 87%
inactive: growth inhibition [1] 34% | inhibition [2] -6% | inhibition [3] -3% | outcome [5] | outcome [6] | outcome [7] | outcome [8]

COc1ccc2nccc([C@@H](O)CN3CCC(NCc4ccc5c(c4)NC(=O)CS5)CC3)c2c1
active: growth inhibition [4] 102%
inactive: growth inhibition [1] 36% | inhibition [2] -4% | inhibition [3] -1% | outcome [5] | outcome [6] | outcome [7] | outcome [8]

COc1cc2nc(NCCN3CCOCC3)n3nc(-c4ccccc4)nc3c2cc1OC
active: growth inhibition [1] 98% | growth inhibition [4] 96%
inactive: inhibition [2] 15% | inhibition [3] -3% | outcome [5] | outcome [6] | outcome [7] | outcome [8]

O=C(N1CCN(c2ccc(C(F)(F)F)cc2[N+](=O)[O-])CC1)C(Cl)(Cl)Cl
active: growth inhibition [1] 99% | growth inhibition [4] 101%
inactive: inhibition [2] 29% | inhibition [3] 0% | outcome [5] | outcome [6] | outcome [7] | outcome [8]

COc1ccc(CCNC(=O)c2cnc3c(c2)nc(-c2cnc(-c4ccccc4)[nH]2)n3CCc2cnc[nH]2)cc1
active: growth inhibition [1] 70% | growth inhibition [4] 96%
inactive: inhibition [2] 16% | inhibition [3] 1% | outcome [5] | outcome [6] | outcome [7] | outcome [8]

O=C(Nc1ccc2c(c1)CCC2)N[C@H]1CCN(Cc2ccc(OCCCN3CCCCC3)cc2)C1
active: growth inhibition [4] 96%
inactive: growth inhibition [1] -2% | inhibition [2] 9% | inhibition [3] -2% | outcome [5] | outcome [6] | outcome [7] | outcome [8]

COc1ccc(-c2onc(C(F)(F)F)c2-c2ccc(Br)cc2)c(O)c1
inactive: inhibition [2] 7% | inhibition [3] 4% | outcome [5] | outcome [6] | outcome [7] | outcome [8]
active: growth inhibition [1] 77% | growth inhibition [4] 99%

CNC(=O)c1c(NC(=O)c2cccs2)sc2c1CCCC2
active: growth inhibition [4] 94%
inactive: growth inhibition [1] 2% | inhibition [2] 2% | inhibition [3] -1% | outcome [5] | outcome [6] | outcome [7] | outcome [8]

O=C(Nc1ccc([N+](=O)[O-])cc1)Nc1nc2ccc(Cl)cc2s1
active: inhibition [2] 63% | growth inhibition [4] 92%
inactive: growth inhibition [1] 33% | inhibition [3] 2% | outcome [5] | outcome [6] | outcome [7] | outcome [8]

COCCn1ccc2c3c(N)nc(N)nc3ccc21
active: growth inhibition [4] 93%
inactive: growth inhibition [1] 29% | inhibition [2] 43% | inhibition [3] -2% | outcome [5] | outcome [6] | outcome [7] | outcome [8]

COc1ccc(N2CCN(c3nc(N)c4cc(OC)c(OC)cc4n3)CC2C)cc1 (stereo unspecified)
active: growth inhibition [4] 95%
inactive: growth inhibition [1] 0% | inhibition [2] 8% | inhibition [3] 0% | outcome [5] | outcome [6] | outcome [7] | outcome [8]

O=C(Nc1ccc(-c2ccc(-c3nc4ccccc4[nH]3)cc2)cc1)Nc1ccc(Cl)c(Cl)c1
inactive: inhibition [3] 4% | outcome [5] | outcome [6] | outcome [7] | outcome [8]
active: growth inhibition [1] 100% | inhibition [2] 68% | growth inhibition [4] 102%

COc1ccc(-c2cccc(NC(=O)c3cccc(F)c3)c2)cc1CN1CCCN(C)CC1
active: growth inhibition [1] 78% | growth inhibition [4] 101%
inactive: inhibition [2] 42% | inhibition [3] 0% | outcome [5] | outcome [6] | outcome [7] | outcome [8]

Cc1ccc(C2(C)CC(C)(C)N(C(=O)COc3ccc4ccccc4c3)c3ccccc32)cc1 (stereo unspecified)
active: growth inhibition [1] 98% | growth inhibition [4] 100%
inactive: inhibition [2] 0% | inhibition [3] -2% | outcome [5] | outcome [6] | outcome [7] | outcome [8]

O=C(NCc1ccc(Cl)cc1)c1ccc(CN2CCCN(CC3CCCCC3)CC2)cc1
active: growth inhibition [4] 84%
inactive: growth inhibition [1] 5% | inhibition [2] 18% | inhibition [3] -3% | outcome [5] | outcome [6] | outcome [7] | outcome [8]

CCCC(C)c1ccc(N2C(N)=NC(N)=NC2(C)C)cc1 (stereo unspecified)
inactive: growth inhibition [1] 7% | inhibition [3] 2% | outcome [5] | outcome [6] | outcome [7] | outcome [8]
active: inhibition [2] 51% | growth inhibition [4] 90%

Cc1[nH]c(C)c(-c2ccc(-c3cccc(Cl)c3)nc2)c(=O)c1Cl
inactive: inhibition [2] 15% | inhibition [3] 0% | outcome [5] | outcome [6] | outcome [7] | outcome [8]
active: growth inhibition [1] 97% | growth inhibition [4] 97%

NCCCN(Cc1ccc(Cl)c(Cl)c1)C(=O)Nc1ccc(Cl)c(Cl)c1
inactive: growth inhibition [1] 41% | inhibition [3] -2% | outcome [5] | outcome [6] | outcome [7] | outcome [8]
active: inhibition [2] 100% | growth inhibition [4] 93%

COc1cc2c(cc1C(F)(F)F)N(C(=O)Nc1cc(F)c(F)c(-c3cccnc3)c1)CC2
inactive: growth inhibition [1] 15% | inhibition [2] 20% | inhibition [3] 3% | outcome [5] | outcome [6] | outcome [7] | outcome [8]
active: growth inhibition [4] 90%

CCCCCCCCNCC(O)c1cc(-c2ccc(Cl)cc2)nc2cc(C)ccc12 (stereo unspecified)
active: growth inhibition [1] 99% | growth inhibition [4] 99%
inactive: inhibition [2] 0% | inhibition [3] -2% | outcome [5] | outcome [6] | outcome [7] | outcome [8]

O=C(NCc1cccc2ccccc12)[C@@H]1CCCN1C(=O)c1ccc(O)c(-c2ccc(Cl)c(Cl)c2)c1
active: growth inhibition [1] 71% | growth inhibition [4] 98%
inactive: inhibition [2] -4% | inhibition [3] 2% | outcome [5] | outcome [6] | outcome [7] | outcome [8]

CC(C)(C)c1ccc(/C=C/C(=O)NCCCCCN2CCC(c3c[nH]c4ccccc34)CC2)cc1
inactive: growth inhibition [1] 12% | inhibition [3] 8% | outcome [5] | outcome [6] | outcome [7] | outcome [8]
active: inhibition [2] 70% | growth inhibition [4] 91%

COc1cc2cc(Cc3cnc(N)nc3N)ccc2c(OC)c1OC
active: growth inhibition [4] 97%
inactive: growth inhibition [1] 2% | inhibition [2] 1% | inhibition [3] 7% | outcome [5] | outcome [6] | outcome [7] | outcome [8]

c1ccc(-c2cc3cccc(-c4nc5ccncc5[nH]4)c3o2)cc1
active: growth inhibition [1] 95% | growth inhibition [4] 100%
inactive: inhibition [2] 37% | inhibition [3] -6% | outcome [5] | outcome [6] | outcome [7] | outcome [8]

COc1cc2sc(=NC(=O)c3cccc([N+](=O)[O-])c3)n(C)c2cc1OC
active: growth inhibition [1] 79% | growth inhibition [4] 92%
inactive: inhibition [2] 5% | inhibition [3] -3% | outcome [5] | outcome [6] | outcome [7] | outcome [8]

COc1cc(C(=O)NCCCN2CCN(c3cccc(Cl)c3)CC2)ccc1-c1nc2cc(Cl)c(F)cc2[nH]1
active: growth inhibition [1] 81% | growth inhibition [4] 100%
inactive: inhibition [2] 15% | inhibition [3] 0% | outcome [5] | outcome [6] | outcome [7] | outcome [8]

C=CCn1c(SCC(=O)Nc2cc(Cl)ccc2Cl)nc2sc(C)cc2c1=O
inactive: inhibition [2] 8% | inhibition [3] 0% | outcome [5] | outcome [6] | outcome [7] | outcome [8]
active: growth inhibition [1] 96% | growth inhibition [4] 97%

O=C(Nc1ccc(N2CCN(c3ncccc3C(F)(F)F)CC2)nc1)c1cccs1
inactive: growth inhibition [1] 40% | inhibition [2] 7% | inhibition [3] -7% | outcome [5] | outcome [6] | outcome [7] | outcome [8]
active: growth inhibition [4] 83%

COc1cccc(Nc2nc(NCCO)c3ccccc3n2)c1
inactive: inhibition [2] 1% | inhibition [3] -6% | outcome [5] | outcome [6] | outcome [7] | outcome [8]
active: growth inhibition [1] 88% | growth inhibition [4] 99%

O=C(C=Cc1ccc(Cl)c(Cl)c1)NCCCCCN1CCC(CCNC(=O)c2ccc3c(c2)OCO3)CC1
inactive: growth inhibition [1] 2% | inhibition [2] 35% | inhibition [3] -3% | outcome [5] | outcome [6] | outcome [7] | outcome [8]
active: growth inhibition [4] 99%

CCCCCCN1CCC(CNCc2cccc([N+](=O)[O-])c2)CC1
active: growth inhibition [4] 95%
inactive: growth inhibition [1] 15% | inhibition [2] 16% | inhibition [3] -1% | outcome [5] | outcome [6] | outcome [7] | outcome [8]

CN(C)c1cccc2c1nc(-c1ccco1)n2CCNCc1ccccc1
active: growth inhibition [1] 97% | growth inhibition [4] 98%
inactive: inhibition [2] -1% | inhibition [3] 2% | outcome [5] | outcome [6] | outcome [7] | outcome [8]

O=C(Nc1ccccc1)N(Cc1cccc(-c2ccc(CNC3CCCC3)cc2)c1)C1CCN(Cc2ccccc2)CC1
inactive: inhibition [3] 8% | outcome [5] | outcome [6] | outcome [7] | outcome [8]
active: growth inhibition [1] 96% | inhibition [2] 100% | growth inhibition [4] 101%

CCCc1ccc(N2C(N)=NC(N)=NC2(C)C)cc1
active: inhibition [2] 59% | growth inhibition [4] 94%
inactive: growth inhibition [1] -2% | inhibition [3] 6% | outcome [5] | outcome [6] | outcome [7] | outcome [8]

CC(C)CCN=C(N)Nc1ccc(OCCCCCOc2ccc(NC(N)=NCCC(C)C)cc2)cc1
active: growth inhibition [1] 67% | growth inhibition [4] 85%
inactive: inhibition [2] 14% | inhibition [3] 6% | outcome [5] | outcome [6] | outcome [7] | outcome [8]

Cc1cc(F)ccc1N(c1nc(-c2cc(Cl)ccc2Cl)cs1)C1CCNC1 (stereo unspecified)
active: growth inhibition [4] 99%
inactive: growth inhibition [1] 3% | inhibition [2] 19% | inhibition [3] 0% | outcome [5] | outcome [6] | outcome [7] | outcome [8]

O=C(/C=C/c1ccc(Cl)c(Cl)c1)NCCCCCN1CCC(c2[nH]nc(-c3ccccc3)c2Br)CC1
inactive: growth inhibition [1] 23% | inhibition [3] 1% | outcome [5] | outcome [6] | outcome [7] | outcome [8]
active: inhibition [2] 100% | growth inhibition [4] 95%

CCCCNC(=O)c1[nH]c2c(NC(=O)COc3ccccc3)cccc2c1-c1cccc(NC(=O)C(N)CO)c1 (stereo unspecified)
active: growth inhibition [4] 87%
inactive: growth inhibition [1] -3% | inhibition [2] 11% | inhibition [3] -3% | outcome [5] | outcome [6] | outcome [7] | outcome [8]
